Sampled rows, rich in hits. Any-hit rate of the full collection: about 6.7%.
GDH-TPI inh – counter-screen for M. tuberculosis FBA inhibitors: GDH-TPI coupled enzymes; inhibition, % at 4.8 µM; AID 588335; GDH-TPI coupled enzyme counterscreen, NADH absorbance; actives 1.2% (n = 360,000); in the data active = inhibition above about 30%;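 also: 0% = DMSO wells and 100% = wells lacking the enzyme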
Anthrax LF inh2 – blocks Bacillus anthracis lethal factor protease. P15917. multiplex microsphere protease cleavage assay, LF. inhibition, % at 10 µM. actives 0.12% (n = 360,000). AID 588501; also: plate controls were buffer without enzyme for full effect and enzyme alone for no effect
Target sequence (P15917 whole entry, looked up): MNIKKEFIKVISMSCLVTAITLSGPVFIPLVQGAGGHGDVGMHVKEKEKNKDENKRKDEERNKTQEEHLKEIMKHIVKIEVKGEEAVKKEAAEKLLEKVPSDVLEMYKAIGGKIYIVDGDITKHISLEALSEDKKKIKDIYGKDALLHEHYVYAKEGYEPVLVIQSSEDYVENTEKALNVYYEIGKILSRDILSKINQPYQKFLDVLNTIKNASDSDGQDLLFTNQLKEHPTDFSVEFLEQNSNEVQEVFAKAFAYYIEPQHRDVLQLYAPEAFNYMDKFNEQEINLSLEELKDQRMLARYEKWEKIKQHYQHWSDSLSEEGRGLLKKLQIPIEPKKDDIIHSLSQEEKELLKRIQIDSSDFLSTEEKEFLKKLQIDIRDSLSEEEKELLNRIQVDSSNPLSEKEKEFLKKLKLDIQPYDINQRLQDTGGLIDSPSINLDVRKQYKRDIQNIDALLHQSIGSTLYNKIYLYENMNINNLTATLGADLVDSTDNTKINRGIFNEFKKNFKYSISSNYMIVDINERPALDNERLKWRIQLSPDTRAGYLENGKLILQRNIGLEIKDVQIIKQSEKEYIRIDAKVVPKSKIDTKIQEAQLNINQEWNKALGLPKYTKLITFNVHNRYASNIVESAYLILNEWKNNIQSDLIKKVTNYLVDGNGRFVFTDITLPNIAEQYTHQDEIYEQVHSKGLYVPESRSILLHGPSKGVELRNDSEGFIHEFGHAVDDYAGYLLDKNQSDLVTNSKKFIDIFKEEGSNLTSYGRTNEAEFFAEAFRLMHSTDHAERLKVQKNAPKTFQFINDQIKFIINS
Bead autofluor – flagged as autofluorescent in microsphere protease counterscreen; compound autofluorescence counterscreen, microsphere flow cytometry; hits give high values; fluorescence intensity (no concentration beside the values); actives 3.1% (n = 360,000); AID 624483; in the data active = fluorescence intensity above about 16000; inconclusive = no clear call, values can overlap the other calls
BoNT A protease – inhibitors of Botulinum neurotoxin A light chain protease | inhibition, % at 10 µM | multiplex microsphere protease substrate cleavage, flow cytometry | actives 0.17% (n = 360,000); also: plate controls were buffer without enzyme for full effect and enzyme alone for no effect
BoNT F protease – BoNT F light chain protease inhibition; actives 0.22% (n = 360,000); Multiplex microsphere protease cleavage assay, flow cytometry; inhibition, % at 10 µM; in the data active = inhibition above about 35%, passing the limit was not always enough; inconclusive = no clear call, values can overlap the other calls; also: plate controls were buffer without enzyme for full effect and enzyme alone for no effect
FBA Mtb inh – inhibits M. tuberculosis FBA enzyme | purified M. tuberculosis FBA, fluorescence read-out | P9WQA3 | actives 2.3% (n = 360,000) | inhibition, % at 1 µM; in the data active = inhibition above about 27%;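 also: 0% = vehicle and 100% = reference inhibitor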
Active calls of the source: *; ? = inconclusive. Rule as the data show it, unless noted: active = inhibition above about 30%; inconclusive = no clear call, values can overlap the other calls; inactive = below that.

SMILES | GDH-TPI inh | Anthrax LF inh2 | Bead autofluor | BoNT A protease | BoNT F protease | FBA Mtb inh
COc1ccc(NC(=O)c2oc3ccccc3c2NC(=O)C2CC2)c(OC)c1 | 0.0 | 9.9 | 5321 | 9.0 | 10.3 | 2.8
CC1(C)NC(=O)N(CC(O)CN2CCCCC2)C1=O (stereo not drawn) | 1.9 | 1.0 | 19639* | ? | 1.3 | 0.5
Cc1ccc(CNC(=O)c2c(-c3ccccc3)sc3ccccc23)o1 | 13.0 | 2.9 | 4085 | -0.7 | 3.9 | -1.4
N/C(=N\OC(=O)c1ccc2c(c1)OCO2)c1ccncc1 | -10.1 | -0.4 | 4738 | -0.3 | -1.4 | -1.5
CCOCCCNC(=O)c1ccc2c(c1)ncn2-c1ccc(CC)cc1 | 0.0 | 9.3 | 3804 | -1.8 | -2.2 | 0.2
CCOC(=O)Nc1ccc([N+](=O)[O-])cc1OC | 13.8 | -3.8 | 3198 | 0.7 | 1.0 | 0.1
CCOC(=O)c1c(-c2ccc(OC)cc2)cn2ccccc12 | 3.5 | -0.3 | 4640 | -0.9 | -3.1 | 26.1
COc1ccccc1CN1CCNC(=O)C1CC(=O)NCc1csc(C)n1 (stereo not drawn) | 8.0 | 0.5 | 2320 | 0.4 | 1.5 | -3.9
CS(=O)(=O)N1CCN(S(=O)(=O)c2ccccc2[N+](=O)[O-])CC1 | -2.5 | -4.6 | 3319 | -0.1 | -1.7 | 0.8
CCC12CSc3nc(Cl)ccc3N1C(=O)C(=O)N2C (stereo not drawn) | -2.3 | ? | 3598 | 2.5 | 39.8* | 1.5
O=c1c2ccccc2nc(-c2ccoc2)n1-c1ccccc1Cl | 9.8 | -1.8 | 22805* | 1.0 | 2.1 | -2.8
O=C(O)Cc1ccc(NC(=O)c2ccc3c(c2)C(=O)N(CC2CCCO2)C3=O)cc1 (stereo not drawn) | 7.4 | 1.8 | 5266 | 0.7 | 4.6 | -3.6
CN1CCN(c2nc(N(C)C)oc(=O)c2C#N)CC1 | 3.9 | -1.0 | 22716* | -0.6 | 1.1 | 1.6
O=C(Oc1ccc2c(=O)c(Oc3ccc4ccccc4c3)coc2c1)c1cncc(Br)c1 | 3.0 | 1.0 | 4480 | 0.2 | 35.7* | 29.9*
Cc1ccc([N+](=O)[O-])cc1-c1ccc(/C=N/NC(=O)CN2CCOCC2)o1 | 40.4* | -4.2 | 6078 | 1.2 | -10.8 | 2.6
O=C(O)c1cc(C2CC2)nn1-c1ccccc1 | -2.9 | 6.0 | 8737 | 0.2 | 0.3 | 1.6
COc1ccc(CNc2cc(C)nc3ncnn23)c(OC)c1 | 1.9 | -2.1 | 22962* | -2.1 | -1.5 | 1.8
CCc1sc(C(=O)NC)cc1Br | 4.3 | 2.0 | 20040* | 7.1 | 9.2 | 0.5
C=CCn1c(O)c(N=NC(=O)CNC(=O)/C=C/c2ccc(OC)cc2)c2ccccc21 | 37.5* | 2.8 | 5331 | -1.3 | -7.5 | -0.1
O=C(Cc1coc2ccc3ccccc3c12)NCc1ccccc1 | -3.1 | -1.3 | 20707* | -2.1 | -2.6 | 2.8
CC(C)(C)SCCNC(=O)CN(c1ccc(F)c(Cl)c1)S(C)(=O)=O | -1.9 | 1.0 | 23547* | 0.7 | -2.4 | 1.0
Cc1ccc(OCCNC(=O)c2ccc(C)cc2)cc1 | 5.9 | -5.0 | 3404 | -0.3 | -2.8 | 1.7
OC(COCc1ccccc1)CN1CCN(c2ccccc2F)CC1 (stereo not drawn) | -7.7 | -1.5 | 22811* | 0.8 | -0.8 | 6.4
Cc1ccccc1-c1nc(P(=O)(c2ccccc2)c2ccccc2)c(N2CCOCC2)o1 | 0.7 | -5.7 | 4680 | -0.6 | -11.5 | 3.5
CCOCCCNS(=O)(=O)c1ccc2c(c1)oc(=O)n2CC(=O)OCC | 2.1 | -9.7 | 23318* | 1.3 | -1.2 | 4.3
SMILES | GDH-TPI inh | Anthrax LF inh2 | Bead autofluor | BoNT A protease | BoNT F protease | FBA Mtb inh
CN(C)c1nc(Oc2ccc(=O)n(-c3ccccc3)n2)nc(N2CCOCC2)n1 | 7.8 | 0.2 | 21946* | ? | 0.2 | 3.9
Nc1nc(NCCO)nc(NCc2ccccc2)c1[N+](=O)[O-] | 25.3 | 22.1 | 3270 | 1.6 | 22.4 | -0.4
Cn1c(=O)oc2ccc(C(=O)CSc3nnnn3-c3ccccc3)cc21 | -8.7 | -8.2 | 19593* | ? | -1.1 | -2.8
C=CCOC(=O)C1=C(C)NC(=S)NC1/C=C/c1ccccc1 (stereo not drawn) | 11.8 | 0.2 | 18190* | -4.6 | -9.8 | -3.5
CC1CN(S(=O)(=O)c2cccc(C(=O)OCc3cc(=O)oc4cc(O)ccc34)c2)CC(C)O1 (stereo not drawn) | 2.6 | -3.4 | 4433 | -0.5 | -15.1 | 6.2
C=CCSc1nc(N)c(C#N)c(-c2ccccc2)c1C#N | 8.9 | -1.9 | 21076* | 4.3 | 5.2 | -1.0

Screening data (PubChem)
